This is an account of results in PubChem BioAssay AID588795 (National Center for Advancing Translational Sciences (NCATS), 2011).

“And” between values parts separate entries of the source, which are not always exact repeats. Identical values can stand only once. Screen size: about 390,000 compounds; about 1,400 (0.36%) were called active. Roughly 2% stayed inconclusive and do not appear here. Calls follow the shape of the dose curve; as a rule, active = well fitted inhibition curve with a large enough effect; inconclusive = small, poorly fitted or top-dose-only effect; inactive = no such curve, though single readings can be large or run the other way. For the sample, actives were picked, then their nearest neighbours and some compounds at random.
% is scaled to controls: 0 for no effect and ±100 for the full control effect; potency is read from the fitted curve at half-maximal effect.

The target in the test is Flap endonuclease 1 (Homo sapiens) (UniProt P39748). The test can be described thus: qHTS Assay for the Inhibitors of Human Flap endonuclease 1 (FEN1). Also: nearly all actives have a fitted effect of over 65% in size. As to conditions: Recombinant FEN1 flap cleavage, fluorescence, 15 min; series mostly up to 114 µM; activity change, negative = inhibition: at the top concentration. A digest of the protocol: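 With each library titrated from low to high concentration, compounds met 10 nM FEN1 for 15 min at room temperature before 50 nM substrate was added; readings at 0 and 15 min fed four-parameter Hill curve fits.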
Sequence of Flap endonuclease 1 (Homo sapiens) (P39748 whole entry, looked up): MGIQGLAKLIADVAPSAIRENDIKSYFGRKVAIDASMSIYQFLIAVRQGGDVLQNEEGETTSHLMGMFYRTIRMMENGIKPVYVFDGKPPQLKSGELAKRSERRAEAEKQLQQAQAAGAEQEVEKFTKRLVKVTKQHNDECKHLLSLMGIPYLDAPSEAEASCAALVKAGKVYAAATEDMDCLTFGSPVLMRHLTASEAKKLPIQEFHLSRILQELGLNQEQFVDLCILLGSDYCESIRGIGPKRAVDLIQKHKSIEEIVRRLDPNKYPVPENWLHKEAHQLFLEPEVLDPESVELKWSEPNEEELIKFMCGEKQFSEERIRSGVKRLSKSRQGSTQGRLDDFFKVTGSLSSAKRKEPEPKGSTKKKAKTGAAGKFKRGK
A general note: qHTS replaces the single test concentration by a dilution series.
`CCOc1ccccc1N(CC)C(=O)Nc1cn(C)c(=O)c2ccccc12`: the “activity change, negative = inhibition” value was -6.42% (inactive).
As for `O=C(O)c1c(Br)c(Br)c(Br)c(Br)c1C1c2ccc(O)cc2Oc2cc(O)ccc21`, the Potency is 3.98 µM (active).
As to `O=C(c1cnn2c1NC(=C1CC1)C=C2C(F)F)N1CCc2ccccc2C1`, the “activity change, negative = inhibition” value was 6.45% (inactive).
As to `Cc1nc(N=C(N)N)nc2c(C)cccc12`, the Potency was 35.5 µM (active).
Take `Cc1sc2nc(CSCC(=O)NC3CCCCC3)[nH]c(=O)c2c1C`: the “activity change, negative = inhibition” value was -2.42% (inactive).
As to `O=c1[nH]c2ccccc2n2c(-c3ccccc3)nnc12`, the Potency is 79.4 µM (active) and 20 µM (active).
For the compound `COc1ccc2c(c1)c(=Cc1ccc(N(C)C)cc1)c1cc(-c3ccccc3)[n+](C)n12`, the Potency is 4.47 µM (active).
Consider `COc1cc2[nH]c(C)c(CCN3CCN(c4ccccc4)CC3)c2cc1OC`, for which the “activity change, negative = inhibition” value was -3.35% (inactive).
Still for that read-out and setting: in the case of `CCN(CC)/[N+]([O-])=N/OCOC(=O)Cc1c(C)n(C(=O)c2ccc(Cl)cc2)c2ccc(OC)cc12` it was -21% (inactive).
Take `CN(C)c1cccc2ccccc12`: the “activity change, negative = inhibition” value is 1.97% (inactive).
Consider `COc1ccc(Cl)cc1NC(=O)CCn1c(=O)c2cccn2c2ccccc21`, for which the “activity change, negative = inhibition” value is 1.92% (inactive).
For `Cc1ccc(/C=C(\C#N)C(=O)Nc2cc(C)ccc2C)cc1`, the “activity change, negative = inhibition” value is 16.1% (inactive).
For the compound `CCOc1cccc(/C=N/N2C(=O)CSC2=S)c1O`, the “activity change, negative = inhibition” value was 1.58% (inactive).
For `COc1cc2nc(C#Cc3nc4cc(OC)c(OC)cc4[nH]3)[nH]c2cc1OC`, the “activity change, negative = inhibition” value was 3.58% (inactive).
`O=C(c1ccco1)N(Cc1cccs1)c1ccc(O)cc1`: the “activity change, negative = inhibition” value was -3.59% (inactive).
For the compound `Cc1ccc(-c2nnc(SCC(=O)NCc3ccccc3)nc2-c2ccc(C)cc2)cc1`, the “activity change, negative = inhibition” value was -14.6% (inactive).
For the compound `CCN1CCN(c2ccc(/C=C/c3ccnc4ccccc34)cc2)CC1`, the “activity change, negative = inhibition” value is -31.7% (inactive).
In the case of `CNc1ccc(-c2nc(-c3ccco3)no2)cc1[N+](=O)[O-]`, the “activity change, negative = inhibition” value is -8.06% (inactive).
Same read-out and setting: next, `CN(C)CCCn1c(-c2ccc(Cl)cc2)csc1=Nc1ccccc1`: -14.2% (inactive); `CN(CCOc1ccccc1)C(=O)c1cc(-c2ccco2)nc2ccccc12`: 6.29% (inactive).
With `COc1ccccc1NC(=O)CSc1oc(-c2ccco2)nc1S(=O)(=O)c1ccc(Br)cc1`, the “activity change, negative = inhibition” value is -7.55% (inactive).
As for `CN(CCC#N)c1ccc(C=O)cc1`, the “activity change, negative = inhibition” value was 19.2% (inactive).
Turning to `ClC/C=C/C[n+]1ccccc1Cl`, the “activity change, negative = inhibition” value is -1.32% (inactive).
As to `CCC(=C/c1sc2ccc3ccccc3c2[n+]1C)/C=C1\Sc2ccc3ccccc3c2N1C`, the Potency was 12.6 µM (active).
Same read-out and setting: in the case of `CN1C(=O)/C(=C/c2ccco2)SC1=Nc1cccc(C(=O)O)c1` it was 50.1 µM (active); in that of `CCc1c(C)nc2c(OC)cccc2c1Cl`, “inactive”.
In the case of `O=C1CC(c2ccccc2)CC2=C1C(c1ccco1)n1nc(C(F)(F)F)nc1N2` (configuration not stated), the “activity change, negative = inhibition” value was -5.72% (inactive).
Turning to `COc1ccccc1CNC(=O)C(=O)NCC(c1ccco1)S(=O)(=O)c1ccc(F)cc1` (configuration not stated), the “activity change, negative = inhibition” value was 11.7% (inactive).
Take `O=C(CN1C(=O)c2cccc3cccc(c23)C1=O)N1CCCCC1`: the “activity change, negative = inhibition” value is -12.2% (inactive).
Regarding `S=c1[nH]nc(-c2cc(-c3ccccc3)n[nH]2)n1/N=C/c1c2ccccc2cc2ccccc12`, the Potency was 39.8 µM (active).
Turning to `CNCCCOc1cc2nc(N3CCCN(C)CC3)nc(NC3CCN(C)CC3)c2cc1OC`, the Potency was 22.4 µM (active).
For `CCOc1ncccc1C(=O)NNC(=O)c1cccc(S(=O)(=O)Nc2ccccc2OC)c1`, the “activity change, negative = inhibition” value was 0.756% (inactive).
`Cc1cccc(C2CC(=O)Oc3c2c(=O)n(C)c2ccccc32)c1` (configuration not stated): the “activity change, negative = inhibition” value was 2.21% (inactive).
Take `COc1cccc2sc3cc(NCC[C@@H]4CCCN4C)ccc3c(=O)c12`: the Potency is 50.1 µM (active).
Take `Fc1ccc(-c2ccc(NCCN3CCOCC3)nn2)cc1`: the “activity change, negative = inhibition” value is 18.6% (inactive).
With `O=C(c1ccc2c(=O)n(Cc3ccco3)c(=S)[nH]c2c1)N1CCCC1`, the “activity change, negative = inhibition” value was 5.1% (inactive).
Still for that read-out and setting: in the case of `N#Cc1ccc[n+](CC(=O)c2ccc(F)cc2)c1` it was 17% (inactive).
Regarding `O=C(COC(=O)c1ccc(O)cc1O)NC(=O)c1ccccc1`, the “activity change, negative = inhibition” value is -0.462% (inactive).
Still for that read-out and setting: next, `COc1ccc(CCn2c3c(c(=O)[nH]c2=S)CN(C(C)C)CN3)cc1OC`: 1.65% (inactive); `CCN(CC)c1nc(C#N)nc(OC)n1`: 11.1% (inactive); `O=C1C[C@H]2C=CCc3cccc(c32)CN1Cc1ccccc1`: -2.58% (inactive).
Consider `COc1ccc(-c2c(C)c3ccc(O)c(CN4CCN(C)CC4)c3oc2=O)cc1OC`, for which the “activity change, negative = inhibition” value is -15.2% (inactive).
With `O=[N+]([O-])c1ccc(/C=C/c2ccc3cccnc3c2)cc1`, the “activity change, negative = inhibition” value was -2.17% (inactive).
`O=C(C1COc2ccccc2O1)N(Cc1cccnc1)c1nc2c(F)cc(F)cc2s1` (configuration not stated): the “activity change, negative = inhibition” value was -15% (inactive).
In the case of `Cc1ccc(-c2nnc(Nc3ccc(C(=O)N(C)C)cc3)c3ccccc23)cc1S(N)(=O)=O`, the “activity change, negative = inhibition” value is -12.6% (inactive).
As for `CN1CCN(/[N+]([O-])=N/Oc2ccc([N+](=O)[O-])cc2[N+](=O)[O-])CC1`, the “activity change, negative = inhibition” value is -16.6% (inactive).
As for `CCc1ccc2nc3sc(C(=O)Nc4nnc(CC)s4)c(N)c3cc2c1`, the Potency is 44.7 µM (active).
The same measure, in the same setting: next, `Cc1cccc(Oc2c([N+](=O)[O-])c(=O)n(C)c3ccccc23)c1`: 20 µM (active).
Regarding `CN(C)c1ccc(/C=N\Nc2ccc([N+](=O)[O-])cc2[N+](=O)[O-])cc1Cl`, the “activity change, negative = inhibition” value was 2.15% (inactive).
For `COc1ccccc1NC(=O)Nc1nnc(Cc2ccc(F)cc2)s1`, the “activity change, negative = inhibition” value was 26.2% (inactive).
As to `O=c1cc(-c2ccccc2)n2c(SCc3ccccc3)nnc2[nH]1`, the “activity change, negative = inhibition” value was -5.27% (inactive).
Turning to `Cc1ccc2ccc3c(c2n1)NS(=O)(=O)c1ccccc1-3`, the “activity change, negative = inhibition” value was 13.3% (inactive).
For `O=C(NCc1ccccc1)C(=O)NCC(c1ccco1)S(=O)(=O)c1ccc(Cl)cc1` (configuration not stated), the “activity change, negative = inhibition” value is 15.8% (inactive).
As to `CCOC(=O)c1[nH]c2ccc(OC)cc2c1NC(=O)N1CCOCC1`, the “activity change, negative = inhibition” value is -2.89% (inactive).
On the same count and under the same terms, next, `CCN(CC)c1ccc(/C=C/c2c(C)cnc3ccc(C)cc23)cc1`: -7.36% (inactive).
On to `CC1CC(C)CN(c2oc(-c3ccc(OCc4ccc(Cl)cc4)cc3)nc2C#N)C1` (configuration not stated), for which the “activity change, negative = inhibition” value was 13.6% (inactive).
Consider `CC(C)(C)n1ncc2c(=O)n(Cc3ccc(C(=O)c4ccccc4)cc3)cnc21`, for which the “activity change, negative = inhibition” value is 6.55% (inactive).
